Sampled rows, rich in hits. Any-hit rate of the full collection: about 10%.
HP1b chromo inh = HTS for Inhibitors of HP1-beta Chromodomain Interactions with Methylated Histone Tails; Potency, µM (top dose mostly 114 µM), hits mostly inhibitors; Chromobox protein homolog 1 (Homo sapiens), P83916; 0.56% of 390,000 active; AlphaScreen HP1-beta / biotin-H3K9me3 peptide binding; note: nearly all actives have a fitted effect of over 70% in size
Target sequence (P83916 whole entry, looked up): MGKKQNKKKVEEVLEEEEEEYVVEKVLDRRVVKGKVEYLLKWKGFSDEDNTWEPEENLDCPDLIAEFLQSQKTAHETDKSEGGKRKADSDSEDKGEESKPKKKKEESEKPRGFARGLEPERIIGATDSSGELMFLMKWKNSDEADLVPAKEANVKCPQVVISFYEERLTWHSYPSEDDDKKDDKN
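AlphaScreen: HP1-beta (50 nM) preformed 30 min with biotin-H3(1-18)K9me3 peptide (50 nM) in PBS pH 7.4, 0.01% Tween-20. Compound added for 30 min at RT, then streptavidin donor/nickel chelate acceptor beads (10 ug/mL) for 30 min.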
BAZ2B inh = qHTS Assay for Inhibitors of BAZ2B; AlphaScreen BAZ2B-H3K14Ac peptide displacement; Potency, µM (top dose mostly 114 µM), most hits filed as inhibitors; 4.4% of 360,000 active; note: nearly all actives have a fitted effect of over 60% in size
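AlphaScreen displacement: compounds (up to 110uM) incubated 30 min at room temperature with a preformed 50 nM BAZ2B/50 nM biotinylated H3K14Ac peptide complex in PBS pH 7.4 with Tween-20. Donor and acceptor beads at 10 ug/mL final added, 20 min light-protected before reading.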
JMJD2A Tudor inh = qHTS Assay for Inhibitors of JMJD2A-Tudor Domain; AID 504339, 2011; AlphaScreen JMJD2A-Tudor / H3K4me3 peptide binding; 4.4% of 390,000 active; Potency, µM (highest dose often 114 µM), actives largely listed as inhibitors; note: nearly all actives have a fitted effect of over 50% in size
CtBP-E1A inh = qHTS Assay for Inhibitors of the CtBP/E1A Interaction | activity change, % (no concentration beside the values) | CtBP / adenovirus E1A interaction (AlphaScreen) | AID 651724, 2012 | AlphaScreen GST-E1A/His-CtBP binding, 1536-well; hits give low values | 0.49% of 340,000 active; in the data active = activity change below about -65%; inconclusive = mostly about -30% to -63%
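Steps: dispense buffer (Tris pH 8.0, NaCl 300 mM, TCEP 1 mM, BSA, Tween 20); add 5X protein mix (GST-E1A, His-CtBP, 125 nM each); pin 23 nL compound; 2 h at 37 °C, dark; add 5X beads (50 ug/mL); 1 h; read.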
G9a inh = qHTS Assay for Inhibitors of Histone Lysine Methyltransferase G9a | AID 504332, 2011 | G9a H3K9 monomethylation, AlphaScreen, 2 h | Potency, µM (highest dose often 102 µM), usual class: inhibitors | 8.8% of 350,000 active; note: nearly all actives have a fitted effect of over 75% in size
Target sequence (Q96KQ7 913-1193 limits assumed): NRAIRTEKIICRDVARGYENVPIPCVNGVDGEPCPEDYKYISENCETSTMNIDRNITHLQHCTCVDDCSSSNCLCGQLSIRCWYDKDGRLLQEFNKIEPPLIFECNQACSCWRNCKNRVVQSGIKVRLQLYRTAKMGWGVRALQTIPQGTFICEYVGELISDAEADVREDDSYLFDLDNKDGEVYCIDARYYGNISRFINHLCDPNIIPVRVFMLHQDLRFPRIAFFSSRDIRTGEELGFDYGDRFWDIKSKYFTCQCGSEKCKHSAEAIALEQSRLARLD
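Signal arises when biotinylated H3K9 peptide, once monomethylated, bridges streptavidin donor and antibody-captured acceptor beads. Enzyme at 20 nM was preincubated 15 min with test compounds; peptide 500 nM and SAM 20 uM then reacted for 2 h.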
Six1-Eya2 inh = qHTS Assay for Inhibitors of the Six1/Eya2 Interaction; Homeobox protein SIX1 (Homo sapiens) + Protein phosphatase EYA2 (Homo sapiens), …; AlphaScreen GST-Six1/His-Eya2 binding, biochemical; hits give low values; activity change, % (test concentration not listed); AID 651725, 2012; 0.56% of 360,000 active; in the data active = activity change below about -65%; inconclusive = mostly about -30% to -63%
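GST-Six1 + His-Eya2 (5X stock: 250/500 nM); Tris pH 8.0, 300 mM NaCl, 0.05% BSA, 0.02% Tween 20; GSH donor/Ni acceptor beads; 1 h 37 °C dark; AlphaScreen readout.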
Of the large screens only hits and unclear results are named; the others gave an inactive call. Unless noted, calls come from the whole dose curve; as a rule, active = well fitted inhibition curve with a large enough effect; inconclusive = small, poorly fitted or top-dose-only effect; inactive = no such curve, though single readings can be large or run the other way.

CCOc1cccc(OCCCCN2CCCCC2)c1	HP1b chromo inh inconclusive, BAZ2B inh inconclusive, JMJD2A Tudor inh inconclusive, G9a inh 8.91µM
C/C(=N\NC(=O)C1COc2ccccc2O1)c1ccc(C)o1 (stereo not drawn)	none
N#C/C(=C\c1ccccc1Cl)C(=O)Nc1ccccn1	none
COc1ccc(OC)c(Nc2nc(NCc3ccco3)c3ccccc3n2)c1	HP1b chromo inh inconclusive, BAZ2B inh 40µM, JMJD2A Tudor inh 50µM, G9a inh inconclusive
CC(=O)Oc1ccc(Cl)cc1CN(C(C)=O)C1CCCCC1	none (no result: BAZ2B inh, G9a inh)
CCOC(=O)N1CCN(C(=O)CSc2nnc(C3COc4ccccc4O3)o2)CC1 (stereo not drawn)	G9a inh inconclusive
CC1CCC(NC(=O)COc2ccc(C(=O)c3ccccc3)cc2)CC1 (stereo not drawn)	none
COc1cc(NC(=O)Cn2nc3c(cc2=O)CC(C)CC3)cc(OC)c1OC (stereo not drawn)	none (no result: CtBP-E1A inh, Six1-Eya2 inh)
CC(=O)C1=C(c2cccc([N+](=O)[O-])c2)N(C(C)=O)n2c(nnc2-c2ccc(C)cc2)S1	none (no result: CtBP-E1A inh, Six1-Eya2 inh)
Cc1c(C)n(Cc2ccc(F)cc2)c2ccc(C(=O)NCCCN3CCOCC3)cc12	HP1b chromo inh inconclusive, BAZ2B inh 28.2µM, JMJD2A Tudor inh 44.7µM (no result: G9a inh)
O=C1NCCN(Cc2cccc(Oc3ccccc3)c2)C1CC(=O)N1CCCCC1 (stereo not drawn)	none (no result: G9a inh)
COc1ccc(CN=Cc2c(C(F)(F)F)[nH][nH]c2=O)cc1	JMJD2A Tudor inh 79µM
COCCCNCCCCOc1ccc(Br)cc1Cl	BAZ2B inh inconclusive, JMJD2A Tudor inh 22µM, G9a inh inconclusive
COCC(C)NCc1cccc(C)c1 (stereo not drawn)	none
CCCn1c(CN2CCN(C(=O)OCC)CC2)nc2cc(NC(=O)C(C)C)ccc21	none
CCOc1cc(CNc2ccc(N(C)C)cc2)cc(Br)c1OCC(=O)NC(C)(C)C	HP1b chromo inh 14.1µM, BAZ2B inh 14.1µM, JMJD2A Tudor inh 39.8µM, CtBP-E1A inh inconclusive, G9a inh 5.01µM
COc1cccc(C=Nc2cc(C(C)C)c(O)cc2C)c1O	HP1b chromo inh 79µM, JMJD2A Tudor inh 56µM, CtBP-E1A inh inconclusive (no result: BAZ2B inh, G9a inh)
CCNc1ccc(Br)cc(C(=O)/C=C/c2ccccc2Cl)c1=O	JMJD2A Tudor inh 45µM (no result: BAZ2B inh, G9a inh)
NNc1ncnc2sc3c(c12)CCC3	BAZ2B inh 17.8µM, JMJD2A Tudor inh 22.4µM, Six1-Eya2 inh inconclusive
CCOC(=O)c1c(N)sc(C(N)=O)c1C	HP1b chromo inh inconclusive, G9a inh inconclusive
NCCCC(=O)O	G9a inh 2.82µM
NC1=NC(=O)/C(=C/c2ccccc2OCC(=O)Nc2ccc(F)cc2)S1	none (no result: BAZ2B inh, G9a inh)
CC1CC(C)CN(CCCSc2ccccc2)C1 (stereo not drawn)	HP1b chromo inh inconclusive, BAZ2B inh inconclusive, JMJD2A Tudor inh 28µM, G9a inh inconclusive
Cc1cccc(C(=O)NCc2ccco2)c1	BAZ2B inh inconclusive, JMJD2A Tudor inh inconclusive
CCn1c(C)c(C)c2cc(C(=O)NCCCN3CCOCC3)ccc21	JMJD2A Tudor inh inconclusive (no result: G9a inh)
COc1cc(/C=C/C(=O)CC(=O)/C=C/c2ccc(O)c(OC)c2)ccc1O	BAZ2B inh 40µM, JMJD2A Tudor inh inconclusive
Nc1cc(-c2ccccc2)nn1S(=O)(=O)c1ccc(Br)cc1	G9a inh 50µM
CCOCC(=O)Nc1nc(-c2ccccc2)c(CC)s1	G9a inh 35µM
COc1cc(C(=O)OCC(=O)N2CCC(Cc3ccccc3)CC2)cc(OC)c1OC	G9a inh 8.9µM
CSCCC(NC(=O)/C(=C/c1ccco1)NC(=O)c1ccc(Br)o1)C(=O)O (stereo not drawn)	G9a inh inconclusive (no result: CtBP-E1A inh)
COC(=O)C1=C(C)N(Cc2ccccc2)C(=NCc2ccco2)N[C@H]1c1ccc(Br)cc1	BAZ2B inh 79µM (no result: HP1b chromo inh, JMJD2A Tudor inh, CtBP-E1A inh, Six1-Eya2 inh)
Cc1[nH][nH]c(=O)c1C(c1c(C)[nH][nH]c1=O)c1cn(Cc2ccc(F)cc2)c2ccccc12	HP1b chromo inh inconclusive, BAZ2B inh 45µM, JMJD2A Tudor inh 50µM, G9a inh 8.9µM
CCOc1c(Cl)cc(CNc2ccc3[nH]c(=O)[nH]c3c2)cc1OC	JMJD2A Tudor inh inconclusive, G9a inh 3.55µM (no result: CtBP-E1A inh, Six1-Eya2 inh)

Screens (PubChem BioAssay)
